# Test results reported in PubChem BioAssay AID504444 (National Center for Advancing Translational Sciences (NCATS), 2011).
# Out of some 360,000 compounds screened, about 7,500 (2.1%) were called active. About 20% were inconclusive and are not listed. The list comes from a sample in which actives are over-represented; it also holds similar structures and randomly drawn compounds. Entries that show only a call come without a potency. A number with no mark means an inactive call. The call rests on the fitted dose curve; in most records, active means well fitted inhibition curve with a large enough effect; inconclusive means small, poorly fitted or top-dose-only effect, or effect the other way; inactive means flat fitted curve, though single readings scatter.
# Assay: Nrf2 qHTS screen for inhibitors; further: nearly all actives have a fitted effect of over 60% in size
# Conditions: A549 ARE-Fluc reporter, luciferase luminescence, 18-24 h; series mostly up to 46 µM
# Procedure, shortened: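 Nrf2 activity is the BugLite luminescence, read 15 min after reagent at room temperature, following CellTiter-Fluor cytotoxicity readout (30 min, 37C). Compound titrations were applied for 18-24 h to 5000 A549 ARE_Fluc cells/well in 5% FBS OPTI-MEM.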
# Potency means the concentration at half of the fitted maximal effect.
SMILES,Potency,"activity change, negative = inhibition"
CCCN(CCC)CCCNC(=O)Cn1cc2c(n1)-c1c(oc(C(=O)N3CCCC3)c1C)CC2,inactive,
COc1ccccc1C(=O)Nc1ccccc1C(=O)Nc1ccccc1,inactive,
CC(=O)N1c2ccc(S(=O)(=O)N3CCC(C(=O)NC4CCCCC4C)CC3)cc2CC1C (configuration not stated),inactive,
COc1cccc(-c2nc(CS(=O)(=O)CC(=O)NCCc3ccc(OC)c(OC)c3)c(C)o2)c1,inactive,
COc1cccc(-c2ccc(C#N)c(SCC(=O)NCCc3ccc(Cl)cc3)n2)c1,inactive,
Cc1ccc(C)c(N2CCN(C(=O)C3CCC(CNS(=O)(=O)c4cccs4)CC3)CC2)c1 (configuration not stated),18.4 µM (active),
CC(=O)Nc1ccc(NC(=O)COc2ncnc3ccccc23)cc1,inactive,
CCOC(=O)c1c(C)[nH]c(C)c1S(=O)(=O)N(C)CC(=O)N1CCN(c2ccccc2)CC1,inactive,
CC(C)n1cnc2c(NCc3ccccc3)cc(OCC3CCN(C)CC3)cc21,inactive,
COc1ccc(N(C)C(=O)C2CCN(S(=O)(=O)c3cccc4nsnc34)CC2)cc1,8.2 µM (active),
O=C(c1ccc(Cl)c(S(=O)(=O)N2CCCCC2)c1)N1CCCCCC1,inactive,
CCCc1ccc(-c2c(C)sc(NC(=O)c3ccnn3C)c2C#N)cc1,13 µM (active),
CC1CCN(C(=O)c2cccc(S(=O)(=O)N3CCCc4ccccc43)c2)CC1,inactive,
O=C(CSc1ncnc2scc(-c3ccccc3)c12)NCc1ccc2c(c1)OCO2,inactive,
Cc1ccc(Cn2cc(CCC(=O)NCc3ccc(OC(C)C)cc3)c3ccccc32)cc1,inactive,
COc1ccccc1N1CC(C(=O)Nc2ccc(S(=O)(=O)N3CCOCC3)cc2)CC1=O (configuration not stated),inactive,
O=C(C(Cl)Cl)N1CCN(c2ccccn2)CC1,inactive,
COc1ccc2[nH]c3c(C)c4cc[n+](C)cc4c(C)c3c2c1,8.2 µM (active),
COc1cc(C(=O)N(C)Cc2cccc(OC)c2OC)ccc1OCC(=O)Nc1cccc(C(F)(F)F)c1,25.9 µM (active),
COc1ccc(OC)c(/C=C/C(=O)c2ccc3c(c2)OCO3)c1,inactive,
COc1cccc(C(=O)Nc2ccc3oc(-c4ccc5ccccc5c4)nc3c2)c1,inactive,
Brc1nc2ncnc(NCc3ccco3)c2[nH]1,inactive,
CCOC(=O)Cc1csc(SCC(=O)Nc2ccc(C)cc2F)n1,inactive,
COC(=O)c1ccc(NCc2cc(O)ccc2O)cc1,inactive,
CCOc1ccc(N2C(=O)CC(N(CCc3ccc(OC)c(OC)c3)C(=S)Nc3ccccc3)C2=O)cc1 (configuration not stated),23.1 µM (active),

SMILES,Potency,"activity change, negative = inhibition"
O=C(Cn1cc(SCc2ccccc2)c2ccccc21)N1CCCCC1,inactive,
CCc1nn(CC(=O)N2CCN(c3cc(C)ccc3C)CC2)c(=O)c2cc3occc3n12,inactive,
COc1ccc(/C=C/C(=O)OCC(=O)N2CCN(S(=O)(=O)c3ccc(C)cc3C)CC2)cc1OC,inactive,
Cc1ccc(S(=O)(=O)c2nc(-c3cccs3)oc2NCc2cccnc2)cc1,inactive,
Cn1c(=O)c2c(nc(NCCc3ccccc3)n2Cc2ccccc2)n(C)c1=O,14.6 µM (active),
CCCCNc1nc2c(c(=O)n(C)c(=O)n2C)n1Cc1cccc(OC)c1,5.8 µM (active),
CCCS(=O)(=O)N1CCCC(C(=O)N2CCN(c3ccccc3)CC2)C1 (configuration not stated),inactive,
COC(=O)c1c(NC(=O)CCCC(=O)O)sc2c1CCCCC2,5.17 µM (active),
O=C(NC(c1ccco1)c1cc(Cl)c2cccnc2c1O)c1ccccc1 (configuration not stated),inactive,
Cc1ccc(NC(=O)c2cccc(S(=O)(=O)N3CCCc4ccccc43)c2)nc1,10.3 µM (active),
CCOc1ccc(S(=O)(=O)N2CCCCC2)cc1NC(=O)CN1CCCC1c1cccs1 (configuration not stated),8.2 µM (active),
Cc1ccccc1Cn1nc(C)c(NC(=O)c2cc(-c3ccc(F)cc3)on2)c1C,inactive,
CN(C)c1nc(N)nc(Cn2nnc(-c3ccc(C(F)(F)F)cc3)n2)n1,inactive,
O=C(Nc1cc(S(=O)(=O)Nc2ccc(Cl)cc2)ccc1O)c1ccc(F)cc1F,inactive,
CCc1nc(Nc2ccc(NC(C)=O)cc2)c2oc3ccccc3c2n1,inactive,
CCc1cc2c(N3CCN(c4nnc(CC)s4)CC3)ncnc2s1,23.1 µM (active),
O=C(N/N=C/c1cccc(OC(=O)c2ccc([N+](=O)[O-])cc2)c1)c1cccnc1,inactive,
Cc1cccc(-n2ncc3c(=O)[nH]c(SCC(=O)Nc4cc(C)on4)nc32)c1,inactive,
Cc1onc(-c2ccccc2Cl)c1C(=O)OCC(=O)c1ccccc1,inactive,
Cc1cc(C)cc(NS(=O)(=O)c2ccc(F)cc2)c1,inactive,
CN(C)c1ccc(Nc2c3c4c(cccc4n(C)c2=O)C(=O)c2ccccc2-3)cc1,8.2 µM (active),
O=C(CSc1nnc2c(n1)[nH]c1ccccc12)NC1CCCCC1,3.66 µM (active),
Cc1nc2ccc(S(=O)(=O)N(CC(=O)Nc3ccc(F)cc3)Cc3ccccc3)cc2s1,inactive,
O=C(Nc1cccc(C(=O)NC2CC2)c1)c1ccc(F)c(S(=O)(=O)N2CCOCC2)c1,inactive,
CN(C)C(=O)c1coc2nc3ccccc3nc12,inactive,

SMILES,Potency,"activity change, negative = inhibition"
COc1cccc(CN2CCc3nc(SCC(=O)Nc4ccccc4)[nH]c(=O)c3C2)c1,inactive,
CC(C)OC(=O)c1ccc(NCc2cc(O)ccc2O)cc1Cl,inactive,
COc1ccc(-n2nnnc2SCC(=O)NCc2cccs2)cc1,inactive,
CCCNC(=O)c1ccc(N2CCC3(CC2)CC(c2ccc(Cl)cc2)=NO3)c([N+](=O)[O-])c1,23.1 µM (active),
N#Cc1ccc(OC2=NS(=O)(=O)c3ccccc32)cc1,inactive,
COc1cc(C)cc(CN2CCC(Cc3ccccc3)CC2)c1O,inactive,
Cc1sc2ncn(CC(=O)N3CCN(c4ccc(F)cc4)CC3)c(=O)c2c1S(=O)(=O)N1CCN(c2ncccn2)CC1,inactive,
COc1ccccc1-c1sc2ccccc2c1-c1ccc(Br)nc1,inactive,
Cc1ccc(-c2noc(CSc3nnc(-c4ccc(Cl)cc4)n3C)n2)cc1,inactive,
CC(C)Cn1c(N)c(C(=O)COC(=O)CN2C(=O)C3CC=CCC3C2=O)c(=O)n(C)c1=O (configuration not stated),4.61 µM (active),
Cn1c(=O)n(C)c2cc(S(=O)(=O)Nc3ccc(F)cc3)ccc21,9.2 µM (active),
Cc1ccc(NC(=O)CSc2cccc3cccnc23)c(C)c1,inactive,
COc1ccc(C(=O)OCC(=O)N2CC(=O)Nc3ccccc32)cc1Br,inactive,
CCOc1ccc(N(CC(=O)NC2CCCCCC2)S(=O)(=O)c2c(C)[nH]c(=O)[nH]c2=O)cc1,inactive,
Cc1ccc(C(=O)NC2CCN(C#N)CC2)cc1,inactive,
CN(C)S(=O)(=O)c1ccc(Oc2ccc(S(=O)(=O)N(C)C)cc2)cc1,13 µM (active),
Cc1ccc(C)c(N2CCN(C(=O)Cn3nc(C)c4sc5ccccc5c4c3=O)CC2)c1,inactive,
Cc1cc(-c2ccc(C)c(S(=O)(=O)Nc3ccc(S(N)(=O)=O)cc3)c2)on1,inactive,
O=C(CSc1nnc(CN2CCCC2)n1-c1ccc(F)cc1)c1ccc2c(c1)OCO2,inactive,
O=C(NCCCN1CCOCC1)c1cn(-c2ccccc2)nc1-c1ccc(F)cc1,inactive,
COc1ccc(C(=O)COC(=O)CN2C(=O)C3CC=CCC3C2=O)c(OC)c1 (configuration not stated),inactive,
COc1ccc(C2NCCCC2c2ccccc2)cc1 (configuration not stated),inactive,
CCOC(=O)c1ccc(NC(=O)C2CC(=O)N(c3ccc4c(c3)OCCO4)C2)cc1 (configuration not stated),inactive,
COc1ccc(-c2nc(CN3CCC(C(=O)NCCN(CC(C)C)CC(C)C)CC3)c(C)o2)cc1OC,inactive,
COc1ccc2c(c1)c(N1CCCC1=O)c(C(=O)Nc1ccccc1C(F)(F)F)n2C,inactive,

SMILES,Potency,"activity change, negative = inhibition"
Cc1nc(N2CCN(c3ccccn3)CC2)c2c(C)c(C(=O)Nc3ccc(F)c(Cl)c3)sc2n1,16.4 µM (active),
Cc1nnc2n1N=C(c1ccccc1)CS2,inactive,
O=C1[C@@H](c2ccccc2)[C@@H](c2ccccc2)N1c1cccnc1,inactive,
CN(CC(=O)Nc1ccc(Cl)cc1)CC(=O)Nc1cccc2ccccc12,inactive,
O=C(NCc1ccc2c(c1)OCO2)c1cc([N+](=O)[O-])ccc1N1CCOCC1,inactive,
C=CCn1c(=O)c2ccccc2n2c(SCC(=O)N3CCCc4ccccc43)nnc12,inactive,
COc1ccc(S(=O)(=O)N2CCCCCC2)cc1NC(=O)Cc1ccc(OC)c(OC)c1,inactive,
COc1ccc(Cl)cc1NC(=O)COC(=O)c1ccc(Br)o1,inactive,
CCC1(C)Cc2c(sc3[nH]c(=S)n(Cc4ccccc4)c(=O)c23)CO1 (configuration not stated),16.4 µM (active),
Cc1cccc(C(=O)OCC(=O)NC(C)C2CC3CCC2C3)c1O (configuration not stated),inactive,
COc1ccc2c(c1)c(N1CCCC1=O)c(C(=O)Nc1ccc(OC)c(Cl)c1)n2C,inactive,
CCOC(=O)c1ccc(NC(=O)C2CC(=O)NC(=Nc3ccc(C)c(C)c3)S2)cc1 (configuration not stated),inactive,
COCCn1c(SCC(=O)Nc2ccccc2F)nc2c(c1=O)SCC2,4.11 µM (active),
COc1cc(C(=O)OCC(=O)NC23CC4CC(CC(C4)C2)C3)cc(OC)c1OC,inactive,
COC(=O)c1ccc(CSc2nnc(NC(C)C)s2)cc1,inactive,
O=C(c1ccc(Cl)c(S(=O)(=O)N2CCCCCC2)c1)N1CCN(c2ccc(O)cc2)CC1,23.1 µM (active),
CCCCOc1ccc(C(=O)N2CC(=O)Nc3ccc(Br)cc3C2c2ccc(F)cc2)cc1 (configuration not stated),,-25.1% [at 9.27 µM]
C=CC[C@@H](CC(=O)N[C@H](CO)Cc1ccccc1)C(=O)N[C@H](C)COC(=O)[C@@H](CC=C)Cc1ccc(F)cc1,inactive,
COc1ccc(S(=O)(=O)N2CCOCC2)cc1NC(=O)Cc1c(F)cccc1Cl,inactive,
CC(=O)NCc1ccc(-c2csc(NC(=O)CCCc3nc4ccccc4c(=O)[nH]3)n2)cc1,inactive,
CCCn1c(C)cc(-c2csc(NC(=O)CCc3nc4ccccc4c(=O)[nH]3)n2)c1C,inactive,
COc1cccc(CNC(=O)C2CCC(CNS(=O)(=O)c3cccs3)CC2)c1 (configuration not stated),inactive,
